Sampled rows, rich in hits. Any-hit rate of the full collection: about 5.4%.
Calb FLC = affects C. albicans growth with fluconazole; actives 0.57% (n = 300,000); C. albicans CaCi-2 (fluconazole-resistant clinical isolate) + fluconazole, Alamar Blue growth, 48 h; growth inhibition, % (no concentration beside the values);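 active = growth inhibition above about 58% in most replicates, limit read from the data, passing the limit was not always enough; inconclusive = exactly half the replicates above a set limit; inactive = most replicates below a set limit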;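 also: all wells also contain fluconazole at 8 µg/ml as a sub-toxic cotreatment; 0% = median of DMSO wells and 100% = median of geldanamycin control wells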
MPTP block = permeability transition pore inhibition | isolated mouse mitochondria, Ca2+ swelling absorbance, 30 min | inhibition, % at 10 µM | actives 1.4% (n = 360,000);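 active = inhibition of 50% or more, scaled per plate between neutral and stimulator controls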;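 also: 0% = DMSO wells given calcium and 100% = 1 mM EGTA wells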
SKKanGAS inh = blocks kanamycin growth of S. pyogenes SKKanGAS strain | BacTiter-Glo, 6 h | inhibition, % at 7.5 µM | actives 1.3% (n = 300,000) | AID 1662;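 active = mean replicate score, as percent of positive control median, at least 50; inconclusive = mean below 50 but one replicate at or above 50; inactive = mean and every replicate below 50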;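 also: strain carries kanamycin resistance gene driven by streptokinase promoter and grows in 40 µg/ml kanamycin; loss of luminescence reflects streptokinase promoter inhibition or plain growth inhibition; 0% = median of DMSO wells and 100% = positive control at its reference dose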
Beta apoptosis = beta cell apoptosis inhibition; actives 0.8% (n = 300,000); AID 435005; protection from apoptosis, % (test concentration not listed); INS-1E cytokine-induced death, ATP luminescence, 48 h; percent of positive-control rescue, neutral wells zero;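 active = Every replicate reaches about 75%, or at least half do and their mean reaches it too, limit read from the data; inconclusive = At least half of replicates reach the limit but their mean does not; inactive = Under half of replicates reach the limit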;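 also: 0% = cytokine-treated negative control wells and 100% = positive control rescue; higher means more ATP so stronger rescue from cytokine killing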
CSC inhib = cancer stem cell inhibition; cancer stem cell-like cells viability, luminescence; inhibition, % at 7.5 µM; actives 1.1% (n = 300,000); in the data active = inhibition above about 75%; inconclusive = no clear call, values can overlap the other calls; tested in HMLE shEcad cells
Mdm2 MdmX PPI = disrupts the human Mdm2-MdmX interaction. O15151+Q00987. SaOS-2 split-luciferase Mdm2/MdmX complementation, luminescence. inhibition, % at 8 µM. actives 3% (n = 330,000);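 active = inhibition of at least 50% at 8 µM in the primary screen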
Target sequence (O15151 whole entry, looked up): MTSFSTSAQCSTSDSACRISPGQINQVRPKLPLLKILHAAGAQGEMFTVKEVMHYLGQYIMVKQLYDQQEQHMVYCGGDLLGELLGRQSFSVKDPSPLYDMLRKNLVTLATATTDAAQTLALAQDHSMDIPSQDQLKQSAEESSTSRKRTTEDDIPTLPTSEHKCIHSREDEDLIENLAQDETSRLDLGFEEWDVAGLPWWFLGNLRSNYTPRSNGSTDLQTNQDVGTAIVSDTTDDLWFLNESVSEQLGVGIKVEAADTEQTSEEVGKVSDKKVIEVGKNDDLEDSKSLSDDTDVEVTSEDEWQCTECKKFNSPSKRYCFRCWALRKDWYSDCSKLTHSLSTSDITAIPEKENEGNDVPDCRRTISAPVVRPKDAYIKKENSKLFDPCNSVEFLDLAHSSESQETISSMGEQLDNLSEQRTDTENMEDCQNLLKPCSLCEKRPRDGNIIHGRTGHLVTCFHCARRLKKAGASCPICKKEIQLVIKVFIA
Target sequence (Q00987 whole entry, looked up): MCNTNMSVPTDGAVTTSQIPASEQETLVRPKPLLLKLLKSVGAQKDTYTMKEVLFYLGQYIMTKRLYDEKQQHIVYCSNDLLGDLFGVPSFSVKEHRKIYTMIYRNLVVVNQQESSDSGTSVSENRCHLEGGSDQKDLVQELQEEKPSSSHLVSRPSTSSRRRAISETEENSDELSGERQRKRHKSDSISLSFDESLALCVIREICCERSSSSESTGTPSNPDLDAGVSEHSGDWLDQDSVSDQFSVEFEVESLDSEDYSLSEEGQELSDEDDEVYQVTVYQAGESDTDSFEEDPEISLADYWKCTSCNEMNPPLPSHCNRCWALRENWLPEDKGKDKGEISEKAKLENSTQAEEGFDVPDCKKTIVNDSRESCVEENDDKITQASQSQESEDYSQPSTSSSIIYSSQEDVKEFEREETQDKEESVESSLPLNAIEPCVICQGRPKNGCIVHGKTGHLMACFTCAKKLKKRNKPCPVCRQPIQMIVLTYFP
Rh123 counter = Rhodamine 123 counter-screen of mitochondrial pore hits; inhibition, % at 10 µM; actives 78% (n = 5,000); shares compounds with MPTP block; isolated mitochondria, membrane potential, Rhodamine 123 fluorescence; in the data active = inhibition above about 22%;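 also: 0% = DMSO vehicle and 100% = positive control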
An asterisk follows results filed as active; u = inconclusive; x = not tested or not shown.

SMILES | Calb FLC | MPTP block | SKKanGAS inh | Beta apoptosis | CSC inhib | Mdm2 MdmX PPI | Rh123 counter
CS(=O)(=O)c1ccccc1-c1nnc(NC(=O)c2ccc(S(=O)(=O)N3CCCC3)cc2)o1 | -1 | -1 | 6 | -1 | 3 | 7 | x
O=S(=O)(c1ccc2c(c1)OCCO2)N1CCN(c2ncnc3sccc23)CC1 | u | 103* | 4 | 81* | 23 | 24 | 90*
CC(C)c1ccc(C(=O)N2CCCC(c3cc(C(=O)NCc4ccccc4)no3)C2)cc1 (configuration not stated) | x | 13 | x | x | x | x | x
COc1cc(NC(=S)NCCC(c2ccccc2)c2ccccc2)c(OC)cc1Cl | 3 | 97* | 19 | 57 | 37 | 31 | 81*
C=CCn1c(SCC2CCCCO2)nc2sc(CC)cc2c1=O (configuration not stated) | -8 | 54* | -3 | 27 | 27 | 14 | 22*
CC1=NN(C(N)=S)C(=O)C1N=Nc1ccc(Cl)cc1Cl (configuration not stated) | -10 | 55* | 6 | 17 | 11 | -22 | 83*
O=C(Nc1ccc(F)cc1)Oc1ccccc1N1CCOCC1 | 2 | 7 | 30 | -2 | -7 | -11 | x
COCCn1c(CN2CCN(c3ccccc3)CC2)nc2c1c(=O)n(C)c(=O)n2C | -3 | 2 | -6 | -1 | -1 | 25 | x
Cc1c(/C=N/NC(=O)c2ccccc2O)c2ccccn2c1C(=O)c1ccc(F)cc1 | -26 | 98* | 29 | 4 | 0 | 34 | 56*
CCOC(=O)c1cnc(SCC(=O)Nc2cc(OC)ccc2OC)nc1N | 8 | 86* | 2 | 28 | -7 | 19 | 69*
O=C(Nc1ccc(Cl)c(Cl)c1)Nn1cnnc1 | 8 | 41 | 7 | -10 | -11 | 23 | x
Cc1cc(O)c(-c2ccno2)cc1Cl | -1 | 82* | -2 | 2 | 7 | 15 | 88*
CC(=O)c1c(C)[nH]c(C(=O)OCC(=O)Nc2sc3c(c2C#N)CCC(C)C3)c1C (configuration not stated) | 6 | 105* | 34 | 11 | 9 | 36 | 89*
CS(=O)(=O)N(CC(N)=O)c1cccc(Br)c1 | 30 | -1 | -15 | -9 | 18 | 16 | x
O=C(Nc1cccc2cccnc12)c1csc(COCCO)n1 | x | -1 | x | x | x | x | x
Cc1cccc(-n2ncc3c2CCCC3NC(=O)c2ccncc2)c1C (configuration not stated) | x | 86* | x | x | x | x | 90*
CCSc1nsc(NC(=O)Nc2ccc(F)cc2F)n1 | 2 | 72* | 21 | x | 46 | -24 | 91*
CCc1nnc(NC(=O)Nc2ccc(Cl)cc2)s1 | -1 | 6 | 7 | 14 | -3 | -56 | x
Cc1ccc2nc(SC(C(=O)Nc3ccc(F)cc3)c3ccccc3)[nH]c2c1 (configuration not stated) | 2 | 77* | 10 | 5 | -10 | 36 | 86*
CCNC(=O)NC1(C(=O)N2CCC(Cc3ccccc3)CC2)CCCCC1 | 10 | 0 | 3 | 12 | -10 | 8 | x
CCc1ccccc1NC(=O)Nc1ccc(F)cc1 | 4 | 39 | 5 | 6 | -5 | 20 | x
COc1ccccc1CCN1CCCC(CN(C)C(=O)c2ccco2)C1 (configuration not stated) | -3 | -1 | 10 | 2 | -6 | 27 | x
Cc1ccn2cc(-c3cccc(NC(=O)c4ccccc4)c3)nc2c1 | 6 | -2 | 0 | 7 | -1 | -40 | x
CCN(c1cccc(C(F)(F)F)c1)S(=O)(=O)c1ccc2c(c1)CCN2C(=O)C1CC1 | -3 | 62* | 9 | x | 12 | 21 | 64*
Oc1ccccc1-c1ccn[nH]1 | x | 0 | x | 4 | x | 21 | x
SMILES | Calb FLC | MPTP block | SKKanGAS inh | Beta apoptosis | CSC inhib | Mdm2 MdmX PPI | Rh123 counter
CC(NC(=O)Nc1cccc([N+](=O)[O-])c1)(C(F)(F)F)C(F)(F)F | 22 | 106* | -10 | 37 | 2 | 48 | 102*
CC(=O)c1cccc(S(=O)(=O)NCCC(=O)NC2CCCCCC2)c1 | x | 0 | x | -4 | x | 17 | x
O=C(Nc1ccccc1)Nc1ccc(Cl)c(S(=O)(=O)N2CCOCC2)c1 | -10 | 62* | -5 | -1 | 6 | 5 | 86*
CCOC(=O)C1=C(c2ccccc2)NC(=S)NC1c1ccc(C)c([N+](=O)[O-])c1 (configuration not stated) | -14 | -8 | 0 | -7 | -21 | -6 | x
COC(=O)NC(NC(=S)Nc1ccc([N+](=O)[O-])cc1)C(Cl)(Cl)Cl (configuration not stated) | -23 | 93* | 19 | 16 | 25 | 32 | 80*
CCOC(=O)c1ccc(-c2cccc(-c3cc(=O)oc4cc(OC)cc(OC)c34)c2)cc1 | x | -2 | x | x | x | 39 | x
C=CCC1(CC=C)CCCN1C(=O)c1cc(COc2cncc(Cl)c2)on1 | -34 | 77* | -2 | x | 11 | 25 | 96*
O=C(Cn1nnc(-c2cc(C(F)(F)F)cc(C(F)(F)F)c2)n1)NNC(=S)Nc1ccc(Cl)cc1 | -3 | 84* | 78* | 3 | -7 | 0 | 61*
COc1cccc(CCNC(=O)c2cc(COc3ccc(C)c(C)c3)on2)c1OC | x | 0 | x | x | x | x | x
CCCN1CCN(C(=O)c2cc(COc3ccc4ncccc4c3)on2)CC1 | -6 | 86* | 3 | 40 | -2 | 8 | 56*
O=C(CSc1ccc(F)cc1)Nc1ccc(Br)cc1 | -11 | 58* | -4 | 0 | 9 | -91 | 67*
N#Cc1ccc(COC(=O)c2cccnc2Cl)cc1 | -8 | -2 | 0 | -2 | -8 | 10 | x
Cc1ccc(S(=O)(=O)/N=C(/Nc2ccc([N+](=O)[O-])cc2)c2ccccc2)cc1 | 11 | 2 | 4 | 5 | 40 | 9 | x
COc1cccc(C2CC(=O)Nc3cc4c(cc32)CCC4)c1 (configuration not stated) | -22 | -3 | -1 | 26 | 14 | 46 | x
Cc1ccc2nc(C)c3c(c2c1)OC(C(C)(Cl)Br)C3 (configuration not stated) | -4 | 3 | 6 | 7 | 0 | 10 | x
O=c1c(Sc2ccccc2)c(C(F)(F)F)[nH]n1-c1ccccc1 | u | 70* | 1 | 2 | 42 | -22 | 89*
COC(/C(=N/O)c1ccc(Cl)cc1)c1ccccc1 (configuration not stated) | 5 | 68* | 10 | 100* | 6 | 10 | 76*
CCC(=O)Nc1ccc(OCc2nnc3c4ccccc4c(C)nn23)cc1 | 9 | 0 | 5 | 1 | 12 | -12 | x
O=C1c2ccc([N+](=O)[O-])cc2C(=O)N1c1ccc(Cl)cn1 | -3 | 1 | 1 | -5 | -13 | -27 | x
O=C(Nc1ccc(Cl)c(Cl)c1)Nc1nnc(-c2ccncc2)s1 | x | 102* | x | 44 | 53 | x | 87*
Cc1ccc(S(=O)(=O)NC(CC(C)C)C(=O)N2CCOCCOCCOCCOCC2)cc1 (configuration not stated) | -5 | 1 | 1 | 1 | x | 17 | x
Cc1cccc(OCC(=O)Nc2ccc(C(=O)Nc3ccccc3C(=O)O)cc2)c1 | x | 0 | x | x | x | x | x
S=C(Nc1ccc(Cl)cc1)NC1CCCCC1 | 5 | 82* | -14 | 4 | 9 | -15 | 93*

High-throughput results as filed in PubChem BioAssay.
